The campaign covered roughly 1,400 compounds. About 560 (40%) were called active. So high a share suggests a set chosen from earlier hits. The list shows a part of the results. Unmarked numbers belong to inactive results.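 The calls were made as follows: active = mean inhibition over duplicate tests at 10 µM above 50%; inactive = the rest.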

A word on the inhibition: it is how much of the control response was suppressed.

The assay can be described thus: ASC/caspase-1 reporter retest in S. cerevisiae at one dose, specificity check for NALP1 project (AID 488857). The note with it: S. cerevisiae ASC/Caspase-1, beta-galactosidase luminescence, 24 h; at 10 µM; active compounds read high.
For `CN(C#N)c1nc(Cl)nc(Nc2cccc(Cl)c2)n1`, the inhibition was 28.1%.

As for `CCC(=O)c1ccc(OCC(O)CN2CCN(c3cccc(C(F)(F)F)c3)CC2)cc1` (centres undefined), the inhibition was 65.7% (active). For `O=[N+]([O-])c1ccc(O)c2ncccc12`, the inhibition is 99% (active). For the molecule `CN(C)c1ccc(/C=C/c2ccc3ccccc3[n+]2C)cc1`, the inhibition was 96.8% (active).

With `Cc1ccc(C(=O)NCCc2cccc(Cl)c2)cc1[N+](=O)[O-]`, the inhibition is 73.5% (active). The figure for `Oc1c(I)cc(Cl)c2cccnc12` is 97.2% (active); for `CC(=O)Nc1ccc2nc(CN3CCC(CO)(CCc4ccccc4)CC3)ccc2c1` it is 36.4%; for `Cc1cc(C(C)(C)C)cc(S(=O)(=O)Nc2ccc(O)c(C(=O)O)c2)c1C` it is 27.8%. For the molecule `CCNC(=S)SCCOc1ccccc1C`, the inhibition was 79.3% (active). The figure for `O=C(NC1CCCC1)C(c1ccccn1)N(C(=O)c1csnn1)C1CC1` (centres undefined) is 32.6%. `Cn1cc(CC(=O)Nc2cccc(C#N)c2)c2ccccc21`: the inhibition was 34.1%. As for `Cc1ccc(NC(=O)c2cccc(S(=O)(=O)N(C)c3ccccc3)c2)cc1S(=O)(=O)N1CCOCC1`, the inhibition was 36.1%.

Turning to `O=S(=O)(N1CCCCC1)N1CCN(c2ccc(F)cc2)CC1`, the inhibition was 45.9%.

For `CCOC(=O)CCCNC(=O)COC(=O)c1ccc(O)cc1`, the inhibition was 35.5%. Consider `CCNc1c(C(=O)O)ccc2c1C(=O)c1ccccc1C2=O`, for which the inhibition was 39.5%. With `COc1ccc(NC(=O)C2CCN(C(=O)c3ccc(OC)cc3)CC2)cc1`, the inhibition is 26.8%. Regarding `O=C(c1cnn2ccccc12)N1CCc2ccccc21`, the inhibition is 57.4% (active). In the case of `O=C(Nc1ccc(-c2nc3ccccc3s2)cc1)C1=COCCO1`, the inhibition was 55.6% (active).

On to `CC1CCCC(C)N1C(=O)CN1CCN(c2nc(-c3ccc(F)cc3)cs2)CC1` (centres undefined), for which the inhibition was 44.5%.

On to `Cc1cccc(N2Cc3ccccc3C2=NC(=O)c2ccc(Cl)nc2)c1`, for which the inhibition was 28.3%. `CC1(C)CC(=O)C2=C(C1)OC(N)=C([N+](=O)[O-])C2c1cccs1` (centres undefined): the inhibition was 39.2%. The figure for `CCCCNC(=O)Nc1cc(C)on1` is 27.1%; for `COC(=O)N/N=C/c1ccc(OC(=O)c2ccco2)c(OC)c1` it is 30.8%.

For `CCCCCCCCCCCCCCCC[n+]1cccc2ccccc21`, the inhibition was 93.7% (active).

Turning to `CC(C)Cn1c(CN(Cc2ccccc2)Cc2ccccc2)nc2c1c(=O)n(C)c(=O)n2C`, the inhibition is 35.6%. `O=C1/C(=C/c2cccnc2)SC(=S)N1C1CCS(=O)(=O)C1` (centres undefined): the inhibition is 32.4%. In the case of `Cc1cccc(OC(=O)c2cn(C)nc2C(F)(F)F)c1C`, the inhibition was 50.9% (active). The figure for `CCOC(=O)C(C(=O)OCC)C(C(=O)OCC)N1CCOCC1` (centres undefined) is 53.2% (active). Consider `COc1cc(/C=N/n2cnnc2)ccc1OCc1ccc(C)cc1`, for which the inhibition is 48.5%. On to `CCOC(=O)c1c(C)[nH]c(C(=O)COC(=O)c2oc3ccccc3c2C)c1C`, for which the inhibition was 31.9%. With `CCC(C(=O)NCc1ccco1)N(C(=O)CNS(=O)(=O)c1ccccc1)c1ccc(OC)cc1` (centres undefined), the inhibition is 32.8%. As to `O=C(CN1CCN(c2ccccc2)CC1)Nc1ccc2c(c1)CCC2`, the inhibition was 21.1%. As for `CC1(C)CCSC(/C=C/c2ccccc2)=N1`, the inhibition was 92% (active). For the molecule `OC(COCc1ccc2c(c1)OCO2)CN1CCN(Cc2ccccc2)CC1` (centres undefined), the inhibition was 35.2%. Regarding `CCN(CC)S(=O)(=O)c1ccc2[nH]c(=O)cc(C(=O)Nc3ccc(C)c(S(=O)(=O)N(CC)CC)c3)c2c1`, the inhibition is 25.1%. On to `C=CCSc1nsc(NC(=O)Nc2ccc(F)cc2)n1`, for which the inhibition was 98.9% (active). The figure for `O=S(=O)(CC(CN1CCCCC1)N1CCCCC1)c1ccc2ccccc2c1` (centres undefined) is 59.8% (active); for `COc1ccccc1NC(=O)C1=C(C)NC(=O)NC1c1cccs1` (centres undefined) it is 32.2%. Turning to `Cc1cc(C(=O)COC(=O)c2ccc[nH]c2=O)c(C)n1-c1ccc(F)cc1`, the inhibition is 52.3% (active). Regarding `Cn1c(=O)n(CCCOc2ccc(Cl)cc2)c2ccccc21`, the inhibition was 46.1%. Turning to `COC(=O)C1(C(C[N+](=O)[O-])c2ccc(C)cc2)C(=O)NCC1c1ccco1` (centres undefined), the inhibition was 49%. The figure for `CN(C)CCCN(C(=O)c1ccc2c(c1)CCCC2)c1nc2ccc(Cl)cc2s1` is 63.9% (active); for `C=CCn1c(=O)c2ccc(C(=O)NCc3ccccc3)cc2n(Cc2ccccc2Cl)c1=O` it is 36.4%; for `COC(=O)c1ccc(NC(=O)c2ccccc2N(C)S(=O)(=O)c2ccccc2)cc1` it is 55.2% (active). `Cc1ccc(CC(=O)Nc2ccccc2-c2ccccc2)cc1C`: the inhibition is 34.3%.

Take `Cc1cc(OCCN2CCCC2)cc(C(C)C)c1`: the inhibition was 53.9% (active). In the case of `C/C(=N/N=C1\SCC(=O)N1c1ccccc1)c1ccc(C)cc1`, the inhibition is 39.4%. The figure for `COc1ccccc1OCCCCN1CCN(c2ccccc2OC)CC1` is 21.9%; for `Cc1sc2ncnc(N/N=C/c3ccccc3O)c2c1C` it is 58.4% (active); for `COCCCNCCOc1cc(C(C)C)ccc1C` it is 30.4%.

On to `CNC(CC(=O)c1ccc([N+](=O)[O-])cc1)C(Cl)(Cl)Cl` (centres undefined), for which the inhibition was 69.4% (active). With `Cc1cc(N/N=C/c2ccccc2Cl)nc(NCc2ccccc2)n1`, the inhibition was 52.2% (active).

In the case of `CC(C)(C#CCN1CCCCC1)OCCOC(c1ccccc1)c1ccccc1`, the inhibition was 30.2%. Regarding `CCOc1nc(N2CCOCC2)nc(N2CCOCC2)n1`, the inhibition is 43.6%. For `O=C(Nc1cc(N2CCOCC2)ncn1)NC1(C(F)(F)F)Oc2ccc(Cl)cc2O1` (centres undefined) the value was 36.8%; for `CSc1ccc2c(c1)N(CCC1CCCCN1C)c1ccccc1S2` (centres undefined), 81.8% (active). With `O=C(NCCCc1ccccc1)c1ccccc1O`, the inhibition was 47.4%.

Consider `CCOC(=O)c1sc(NC(=O)Nc2cccc(Cl)c2)cc1C`, for which the inhibition was 19.4%.

Regarding `COc1ccc(/C=N\NC(=O)c2cc(OCC(F)(F)F)ccc2OCC(F)(F)F)cc1`, the inhibition was 27.6%. `O=C(O)Cn1nc(-c2ccccc2)oc1=O`: the inhibition was 20.1%. Take `COc1ccc2[nH]c3c(C)c4ccncc4c(C)c3c2c1`: the inhibition was 98.8% (active).

Consider `COc1ccc(Nc2cc(C)c3ccc(O)cc3n2)cc1`, for which the inhibition is 98.1% (active). As for `COc1ccc(-c2nc3cnccn3c2Nc2ccc(C)cc2)cc1`, the inhibition is 37.3%. In the case of `CC1=C/C(=N\OS(=O)(=O)c2ccccc2)C(C(C)C)=CC1=O`, the inhibition was 91.2% (active). With `CC1=C(C)/C(=N\OS(=O)(=O)c2ccc(C)cc2)C=CC1=O`, the inhibition was 92.7% (active). In the case of `C#C[C@]1(O)CC[C@H]2[C@@H]3CCC4=C(CCC(=O)C4)[C@H]3CC[C@@]21C`, the inhibition is 61.3% (active). For `CCOC(=O)/C=C/C(=O)Nc1cccc([N+](=O)[O-])c1`, the inhibition is 55.5% (active). Take `CCn1c(COc2ccccc2C)nnc1SCC(=O)N1CCN(c2ccccc2)CC1`: the inhibition was 40.5%. The figure for `Cc1nc(-c2ccccc2)cn2c1nc1ccccc12` is 59.9% (active); for `COc1ccc(C)cc1NC(=O)c1ccc(CN2CCN(c3ccccc3)CC2)cc1` it is 33.5%. For the molecule `CCCCNC1CCS(=O)(=O)C1` (centres undefined), the inhibition was 37.9%. `N#CC(C#N)=c1ccc2c(c1)N1C3=C(CCCC3)CC3CCCCC31N=2` (centres undefined): the inhibition was 8.35%. Turning to `Cn1cc(C(=O)NCc2ccc(F)cc2)c(=O)c2cc(S(=O)(=O)N3CCCCC3)ccc21`, the inhibition was 34.4%. With `CCN(CC1COc2ccccc2O1)S(=O)(=O)c1ccc(C)cc1` (centres undefined), the inhibition is 43.9%. `CCOc1ccc(C(=O)C(CN2CCOCC2)c2ccccc2)cc1` (centres undefined): the inhibition was 52.9% (active). On to `O=C(Nc1cccc(O)c1)c1noc2c1CCc1ccccc1-2`, for which the inhibition is 87% (active). In the case of `O=C(Nc1ccccc1)N1CCc2ccccc2C1`, the inhibition was 71.7% (active). Consider `O=C1C=CCC(/C=C/c2ccccc2)O1` (centres undefined), for which the inhibition is 63% (active). Take `CCc1oc2ccccc2c1C(=O)CCN1CCCCC1`: the inhibition is 66.5% (active). On to `CC(=O)N(C1=C(Cl)C(=O)c2ccccc2C1=O)C1CCCCC1`, for which the inhibition was 50.3% (active). For `COC(=O)c1sccc1N/N=C(\C)c1ccc(F)c(Cl)c1`, the inhibition was 36%. Regarding `O=C(Cc1ccc(Cl)cc1)Oc1cccc2cccnc12`, the inhibition was 29.8%. Regarding `CCOC(=O)/C=C/C(=O)Nc1nccs1`, the inhibition is 47.1%. Turning to `COc1ccc2oc(=Nc3ccccc3)c(-c3nc4ccccc4[nH]3)cc2c1`, the inhibition was 59.1% (active). Turning to `Cc1nc(NC(=O)CCc2ccccc2)ccc1Br`, the inhibition was 63.3% (active). As for `COc1ccccc1/C=N\N=C(\N)c1ccccn1`, the inhibition was 48.5%. The figure for `CC(C)CN=Cc1c(O)c([N+](=O)[O-])cc2oc3c(c12)CCCC3` is 28.2%; for `O=C(/C=C/c1ccc(F)cc1)NCCc1ccc2c(c1)OCCO2` it is 61.6% (active).

Take `CCC(C)c1ccc(OCCn2ccnc2)cc1` (centres undefined): the inhibition was 73.5% (active). `Cc1nc2ccc(NC(=O)c3cc([N+](=O)[O-])cc([N+](=O)[O-])c3Cl)cc2s1`: the inhibition is 42.2%. Turning to `COc1ccc(Nc2ncccc2C(=O)NCc2ccccc2)cc1`, the inhibition was 67% (active). Regarding `O=C1C2C(C(=O)N1/N=C/c1cc(Br)cc([N+](=O)[O-])c1O)C1C=CC2C12CC2` (centres undefined), the inhibition was 66.2% (active). With `N/C(Cc1ccc([N+](=O)[O-])cc1)=N\OC(=O)c1ccccc1Br`, the inhibition is 71% (active). For `Cc1ccc(NC(=O)N(C2CCCCC2)C(C)c2cccnc2)cc1C` (centres undefined) the value was 48.4%; for `CCOC(=O)c1ccccc1NC(=O)COc1cc(=O)n(CC)c2ccccc12`, 33.4%. Turning to `COc1ccc(N(C)C2=NS(=O)(=O)c3ccccc32)cc1`, the inhibition is 29.7%.

Consider `CC1=CC(C)(C)Nc2ccc(OC(=O)C(C)N3C(=O)c4ccccc4C3=O)cc21` (centres undefined), for which the inhibition is 39.1%. Regarding `O=C1NC(c2ccccc2)Nc2c1sc(=S)n2-c1ccccc1` (centres undefined), the inhibition was 32.5%.

Take `C(#Cc1ccc(C#CCN2CCCC2)cc1)CN1CCCC1`: the inhibition was 42.5%.

These data come from PubChem BioAssay AID488857 (Sanford-Burnham Center for Chemical Genomics, 2010).
